Data from PubChem BioAssay (Tox21).
Records with an inconclusive call do not appear. Active and inactive are the calls of the source. Unless noted, calls come from the whole dose curve; as a rule, active = well fitted curve in the direction sought with a large enough effect in the repeat runs; inconclusive = weak or mixed curves; inactive = no such curve, though single readings can be large; an effect the other way counts as inactive or inconclusive.

Columns and labels:
[1] = A CellTox Green Cytotoxicity Assay to monitor cytotoxicity in HepG2 cells - 8 hour (AID 1224890); note: nearly all actives have a fitted effect of over 45% in size
Procedure, shortened: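 HepG2, 600 cells/well premixed w/ CellTox Green; 5 h settle, 37 C/5% CO2; pintool cpd add (DMSO); 37 C, 40 h; fluorescence read at 0, 8, 16, 24, 32, 40 h.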

[2] = qHTS assay to identify small molecule antagonists of the estrogen receptor alpha (ER-alpha) signaling pathway using the BG1 cell line in the presence of 0.1 nM 17-beta-estradiol - cell viability counter screen (AID 1259241); note: nearly all actives have a fitted effect of over 40% in size
Procedure, shortened: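 VM7Luc4E2 cells (endogenous ER-alpha, 4×ERE-luciferase), hormone-starved 5 days in charcoal-stripped FBS, were treated with compounds plus 0.1 nM 17beta-estradiol for 22 hr at 37C; viability read in same wells as CellTiter-Fluor live-cell protease fluorescence.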

[3] = qHTS assay to identify small molecule antagonists of the androgen receptor (AR) signaling pathway using the MDA cell line in the presence of 0.5 nM R1881 - cell viability counter screen (AID 1259242); note: nearly all actives have a fitted effect of over 45% in size
Procedure, shortened: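 Live-cell protease fluorescence, CellTiter-Fluor, 30 min at 37C. Cells: MDA-kb2, 3,000/well, preincubated 5 hr. Compounds plus 0.5 nM R1881 final, 16 hr, 37C, 0% CO2.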

[4] = qHTS assay to identify small molecule phospholipidosis (PLD) inducers (AID 1259344; active = well fitted curve in the direction sought with a large enough effect; an effect the other way counts as inactive or inconclusive)
Procedure, shortened: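 Image-based: LipidTOX Red pit count/intensity per well and per cell; HepG2, 24 h compound at 37 C, PFA fixation, Hoechst counterstain.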

[5] = qHTS assay to identify small molecule HDAC inhibitors (AID 1259364);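 note: wild-type HCT-116 cells with endogenous class I/II HDAC activity; top concentration of the series differs between compounds; nearly all actives have a fitted effect of over 45% in size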
Procedure, shortened: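 HCT-116 (wild type), 1,500 cells/well, overnight; compound 2 hr 37C 5% CO2; HDAC-Glo I/II reagent 30 min RT; luminescence readout.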

[6] = qHTS assay to identify small molecule HDAC inhibitors - cell viability counter screen (AID 1259365); note: series mostly up to about 92 µM; nearly all actives have a fitted effect of over 50% in size
Procedure, shortened: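 Wild-type HCT-116 cells were seeded at 1,500 per well, incubated overnight at 37 C, then exposed to compounds in DMSO for 2hr. Viability was read by CellTiter-Glo luminescence after 30min at room temperature.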

[7] = qHTS assay to identify small molecule agonists of the sonic hedgehog signaling (Shh) pathway - cell viability counter screen (AID 1259366); note: nearly all actives have a fitted effect of over 50% in size
Procedure, shortened: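 NIH/3T3-derived 3T3 Gli1-Luc cells (stable Gli1-responsive firefly luciferase reporter) were seeded, rested 4 hr at 37 C/5% CO2, then exposed to compounds in DMSO for 24 hr; viability was read by CellTiter-Fluor fluorescence in the same wells.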

[8] = qHTS assay to identify small molecule antagonists of the sonic hedgehog signaling (Shh) pathway - cell viability counter screen (AID 1259367); note: nearly all actives have a fitted effect of over 55% in size
Procedure, shortened: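 Tox21 library chemicals were tested on a Gli1-Luc NIH/3T3 clone (2,000 cells/well) stimulated by conditioned medium; viability was quantified as fluorescence from CellTiter-Fluor reagent added at 23 hr.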

[9] = qHTS assay to identify small molecule agonists of the sonic hedgehog signaling (Shh) pathway (AID 1259368; calls by dose curve; note: series mostly up to about 92 µM; nearly all actives have a fitted effect of over 15% in size)
Procedure, shortened: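 Read-out: firefly luciferase luminescence from a Gli1 response element reporter stably integrated in NIH/3T3-derived 3T3Gli1-Luc cells, measured 30 min at room temperature after reagent addition. Compound exposure lasted 24 hr at 37 C, 5% CO2.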

[10] = qHTS assay to identify small molecule antagonists of the sonic hedgehog signaling (Shh) pathway (AID 1259369; calls by dose curve; note: nearly all actives have a fitted effect of over 45% in size; note: potency is the fitted concentration of half-maximal effect)
Procedure, shortened: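 Luminescence readout: firefly Luc under Gli1 response element in 3T3Gli1-Luc cells (NIH/3T3 clone). Antagonist mode, stimulation by conditioned medium; compound exposure 24hr at 37 C, 5% CO2.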

[11] = target: Estrogen receptor beta (Homo sapiens) (UniProt Q92731); experiment: qHTS assay to identify small molecule agonists of the estrogen receptor beta (ER-beta) signaling pathway (AID 1259377; active = well fitted activation curve with a large enough effect in the signal ratio in the repeat runs, not every such curve was filed as active; the % refers to the signal ratio)
Procedure, shortened: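 ER-beta-UAS-bla HEK293T (GripTite) cells carrying a UAS-driven beta-lactamase reporter, in medium with 2% charcoal-stripped FBS, were exposed to compounds for 16 hr at 37C; LiveBLAzer B/G FRET substrate was then added and fluorescence read after 2 hours at room temperature.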

[12] = target: Estrogen receptor beta (Homo sapiens) (UniProt Q92731); experiment: qHTS assay to identify small molecule antagonists of the estrogen receptor beta (ER-beta) signaling pathway (AID 1259378; active = well fitted inhibition curve with a large enough effect in the signal ratio in the repeat runs, not every such curve was filed as active; the % refers to the signal ratio)
Procedure, shortened: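 ER-beta-UAS-bla HEK293T cells in 2% charcoal-stripped FBS medium treated with compound plus 1nM final 17-beta-estradiol for 16 hr at 37C. Beta-lactamase reporter read by FRET substrate fluorescence after 2 hours at room temperature.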

[13] = qHTS assay to identify small molecule agonists of the androgen receptor (AR) signaling pathway in the presence of an antagonist - cell viability counter screen (AID 1259379);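 note: MDA-kb2 human breast cancer cells carrying an MMTV luciferase reporter; series mostly up to about 92 µM; nearly all actives have a fitted effect of over 25% in size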
Procedure, shortened: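 Viability counter screen: CellTiter-Fluor fluorescence, measured in the same wells as the luciferase read-out. MDA-kb2 cells, 3,000/well, with nilutamide at 3.0uM final and compounds at 15 concentrations, 16 hr at 37C, 0% CO2.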

[14] = qHTS assay to identify small molecule agonists of the estrogen receptor beta (ER-beta) signaling pathway - cell viability counter screen (AID 1259380); note: nearly all actives have a fitted effect of over 30% in size
Procedure, shortened: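 Luminescence read-out (CellTiter-Glo, 30 min, room temp) taken in the same wells as the beta-lactamase reporter assay; ER-beta-UAS-bla HEK293T cells exposed to DMSO-dissolved compounds for 16 hr at 37C in 2% charcoal-stripped FBS medium.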

[15] = qHTS assay to identify small molecule antagonists of the estrogen receptor beta (ER-beta) signaling pathway - cell viability counter screen (AID 1259382); note: series mostly up to about 92 µM; nearly all actives have a fitted effect of over 55% in size
Procedure, shortened: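 Luminescent ATP read-out (CellTiter-Glo, 30 min, RT) taken in the same wells as the bla reporter assay. HEK293T ER-beta-UAS-bla cells in 2% charcoal-stripped FBS were exposed to compounds with 1nM E2 for 16 hr at 37C.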

[16] = qHTS assay to identify small molecule agonists or antagonists of the thyroid stimulating hormone receptor (TSHR) signaling pathway - wild type cell line counter screen (AID 1259384; calls by dose curve)
Procedure, shortened: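 Wild-type Hek293 cells, 800/well, 18 h at 37C, then compound with Ro20-1724 for 30 min RT. cAMP by HTRF (cAMP-d2/anti-cAMP cryptate), 1 h RT, fluorescence read. 15 concentrations, triplicates.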

[17] = target: Estrogen receptor (Homo sapiens) (UniProt P03372); experiment: qHTS assay to identify small molecule antagonists of the estrogen receptor alpha (ER-alpha) signaling pathway using the BG1 cell line in the presence of 0.1 nM 17-beta-estradiol (AID 1259244); note: nearly all actives have a fitted effect of over 50% in size
Procedure, shortened: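 Luminescence after ONE-Glo (30 min, room temperature) measured ERE-luciferase activity in VM7Luc4E2 cells treated 22 h with compound and 0.1 nM final 17beta-estradiol as stimulator.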

[18] = target: Estrogen receptor (Homo sapiens) (UniProt P03372); experiment: qHTS assay to identify small molecule agonists of the estrogen receptor alpha (ER-alpha) signaling pathway in the presence of an antagonist (AID 1259383; calls by dose curve; note: top concentration of the series differs between compounds; nearly all actives have a fitted effect of over 15% in size)
Procedure, shortened: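 Luciferase luminescence (ONE-Glo, 30min at room temperature) measured in VM7Luc4E2 cells after 22hr compound exposure at 15 concentrations, with 10.0nM ICI-182,780 final present; cells express endogenous ER-alpha and carry four EREs upstream of luciferase.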

Measured: Potency

Chain of Estrogen receptor beta (Homo sapiens) (Q92731 whole entry, looked up): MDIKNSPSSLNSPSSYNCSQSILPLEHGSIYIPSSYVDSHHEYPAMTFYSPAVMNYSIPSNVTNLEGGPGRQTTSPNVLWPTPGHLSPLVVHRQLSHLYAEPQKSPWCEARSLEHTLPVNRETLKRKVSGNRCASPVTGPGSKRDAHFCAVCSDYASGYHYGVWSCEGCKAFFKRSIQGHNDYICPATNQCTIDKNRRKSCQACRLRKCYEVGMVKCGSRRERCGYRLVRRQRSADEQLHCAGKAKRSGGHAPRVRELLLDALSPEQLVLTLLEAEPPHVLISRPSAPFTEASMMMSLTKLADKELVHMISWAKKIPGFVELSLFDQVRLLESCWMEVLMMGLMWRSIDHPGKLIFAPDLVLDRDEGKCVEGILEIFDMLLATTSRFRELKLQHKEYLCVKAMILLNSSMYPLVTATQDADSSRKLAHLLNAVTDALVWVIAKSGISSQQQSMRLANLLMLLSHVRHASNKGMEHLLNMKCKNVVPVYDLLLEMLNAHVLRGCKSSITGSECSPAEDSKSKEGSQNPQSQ
Chain of Estrogen receptor (Homo sapiens) (P03372 whole entry, looked up): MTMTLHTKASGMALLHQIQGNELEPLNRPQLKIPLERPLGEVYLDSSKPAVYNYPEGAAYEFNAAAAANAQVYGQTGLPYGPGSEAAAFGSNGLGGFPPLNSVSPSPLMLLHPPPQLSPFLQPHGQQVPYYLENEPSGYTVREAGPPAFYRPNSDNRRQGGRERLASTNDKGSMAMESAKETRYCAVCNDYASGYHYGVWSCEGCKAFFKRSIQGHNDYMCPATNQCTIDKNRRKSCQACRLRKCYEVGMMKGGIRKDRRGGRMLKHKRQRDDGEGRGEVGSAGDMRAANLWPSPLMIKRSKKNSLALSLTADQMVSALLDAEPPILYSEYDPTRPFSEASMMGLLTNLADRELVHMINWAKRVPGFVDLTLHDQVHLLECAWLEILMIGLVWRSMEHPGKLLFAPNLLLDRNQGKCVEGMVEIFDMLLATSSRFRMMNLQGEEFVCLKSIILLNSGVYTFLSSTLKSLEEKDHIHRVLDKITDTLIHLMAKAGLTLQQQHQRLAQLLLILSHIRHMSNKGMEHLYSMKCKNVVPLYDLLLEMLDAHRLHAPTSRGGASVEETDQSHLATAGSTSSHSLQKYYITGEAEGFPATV

COc1ccc(CN(CCN(C)C)c2ncccn2)cc1
inactive: [1] | [2] | [3] | [4] | [5] | [6] | [7] | [8] | [9] | [10] | [11] | [12] | [13] | [14] | [15] | [16]

CC(C)=CCCC(C)C=O (centres undefined)
inactive: [1] | [2] | [3] | [17] | [5] | [6] | [7] | [8] | [9] | [10] | [12] | [15] | [18] | [16]

CC(C)Oc1ccccc1O
inactive: [1] | [2] | [3] | [17] | [5] | [7] | [8] | [9] | [10] | [13] | [15] | [18] | [16]

COc1cccc([C@H](O)C2CCN(CCc3ccc(F)cc3)CC2)c1OC
active: [10] 54.5 µM
inactive: [1] | [2] | [3] | [17] | [5] | [7] | [8] | [9] | [11] | [12] | [15] | [18] | [16]

COC(=O)c1cc(Cl)ccc1[N+](=O)[O-]
inactive: [1] | [2] | [3] | [17] | [5] | [6] | [7] | [8] | [9] | [10] | [11] | [12] | [14] | [15] | [18] | [16]

Nc1ccc(-c2ccc(F)cc2)cc1
inactive: [1] | [2] | [3] | [17] | [6] | [8] | [9] | [10] | [13] | [14] | [15] | [18] | [16]

COc1ccnc2c1CCCCC2S(=O)c1nc2ccccc2[nH]1 (centres undefined)
inactive: [1] | [2] | [3] | [17] | [5] | [7] | [8] | [9] | [10] | [12] | [13] | [15] | [16]
